In all, about 2,300 compounds went through this assay and about 1,100 (48%) were called active. So high a share suggests a set chosen from earlier hits. This is one part of the list. Results with a measured potency or affinity are listed apart. Unmarked numbers belong to inactive results. How the calls were made is not given here.

As a reminder, the inhibition is the change of the read-out against control, counted positive when it falls.

The assay in a line: S. typhi counter-screen signal inhibition – fluorescence, 4 h, counter-screen for PhoP regulon inhibitor project, dose response (AID 2384). The conditions noted are these: S. typhi GFP reporter counter-screen; series mostly up to 150 µM; inhibition: at the top concentration.
As to `CCOc1ccc(-c2ccc(SCC(=O)N3CCOCC3)nn2)cc1`, the “inhibition” value is -7.13%. On to `NC(=O)c1ccc[n+]([C@H]2O[C@@H](COP(=O)([O-])OP(=O)(O)OC[C@H]3O[C@@H](n4cnc5c(N)ncnc54)[C@H](O)[C@@H]3O)[C@H](O)[C@@H]2O)c1`, for which the “inhibition” value is -10.8%.

As for `CN1CCCN(C(=O)COc2ccc(F)cc2Cl)CC1`, the “inhibition” value was 0.57%. As to `Cc1cc(NC(=O)COC(=O)c2cccc(S(=O)(=O)N(C)C3CCCCC3)c2)no1`, the “inhibition” value is -11.6%. On to `COC(=O)c1sccc1NC(=S)NCc1ccc(Cl)cc1`, for which the “inhibition” value is 33.3%. For `COC(=O)CNc1n[nH]c(=S)[nH]c1=O`, the “inhibition” value is 26.9%.

In the case of `C/[N+]([O-])=C1\Cc2ccccc2C1=O`, the “inhibition” value is -21.2%. `NC1=C(Br)C(=O)c2ccccc2C1=O`: the “inhibition” value was 22.2%. For `Clc1ccc2c(NCc3ccccn3)ccnc2c1`, the “inhibition” value was -0.79%.

For `O=C(NCc1cccs1)C(=O)NCC(c1ccco1)N1CCN(c2ccc(F)cc2)CC1` (centres undefined), the “inhibition” value was 1.68%. For `CCC(=O)N1CCc2cc(S(=O)(=O)NCCCN3CCN(Cc4ccccc4)CC3)ccc21`, the “inhibition” value was -9.6%. For `COc1ccc(NC(=O)C(Cc2ccccc2)n2cccc2)cc1` (centres undefined), the “inhibition” value is 9.62%.

Turning to `CC(C)NC(=O)c1cc(-c2ccc(Br)cc2)on1`, the “inhibition” value is 10.1%. The same measure for `CC(=O)NCc1ccc(C(=O)CCl)cc1`: 18.7%; for `Cc1c(C)n(C)c2ccc(C(=O)NCc3cccs3)cc12`: -3.78%. As for `COc1ccc(Cl)cc1NC(=O)CCN1CCOCC1`, the “inhibition” value was 13.3%. The result for `O=C(NCCCN1CCOCC1)C(C(=O)c1ccccc1)n1ccccc1=O` (centres undefined) reads 2.1%.

Regarding `CCCC1(c2ccccc2)NC(=O)N(CC(=O)Nc2cc(S(=O)(=O)N3CCOCC3)ccc2Cl)C1=O` (centres undefined), the “inhibition” value is -4.71%. As for `Cc1ccc(C)c(NC(=O)CSc2nnc([C@@H](N)Cc3c[nH]c4ccccc34)o2)c1`, the “inhibition” value was 33.6%. On to `COCCNC(=O)c1cccc(OC2CCN(Cc3ccccc3C)CC2)c1`, for which the “inhibition” value was -4.82%. For the molecule `COc1ccc(C(=O)C2CCN(CC(=O)Nc3cc(C)cc(C)c3)CC2)cc1`, the “inhibition” value is 26.4%. The same measure for `O=C(O)c1ccc(CSc2nnnn2C2CCCCC2)cc1`: -28%; for `COCCNC(=O)CN(C(=O)CCC(=O)Nc1ccccn1)c1ccc(F)c(Cl)c1`: 1.46%; for `COCCN1C(=O)C(=O)/C(=C(/O)c2cccc(OC)c2)C1c1ccncc1` (centres undefined): 4.45%. For `Cc1ccc(CCN2C(=O)CCC2(C)C(=O)NC2CCCC2)cc1` (centres undefined), the “inhibition” value was 2.68%. Regarding `FC(F)(F)c1ccccc1NC1=NCCC1`, the “inhibition” value was 7.38%. The same measure for `CCN(CC)CC#CC(C)OCOCC#CCOC` (centres undefined): -8.61%; for `Cc1ccc2[nH]cc(CCNC(=O)c3cccnc3)c2c1`: -28.4%. For the molecule `Cc1cc(C)cc(CSc2nnc(C)c(=O)[nH]2)c1`, the “inhibition” value is 30.6%. In the case of `COC(=O)c1cc2ccsc2n1CC(=O)N(C)c1ccccc1`, the “inhibition” value is 13.3%. The result for `COC(=O)c1c(-c2cccc(C)c2)csc1N` reads -0.42%. The result for `COc1c(Br)cc2c(C)c(C(=O)N3CCOCC3)oc2c1Br` reads -36.3%. With `Cn1c(=O)cc(SCC(=O)N2CCN(C3CCCCC3)CC2)c2ccccc21`, the “inhibition” value is 9.71%.

For the molecule `COc1ccccc1C(=O)N1CC2(C)CC1CC(C)(C)C2` (centres undefined), the “inhibition” value was -20.3%. For the molecule `NC(=O)COc1c(-c2ccco2)oc2ccccc2c1=O`, the “inhibition” value is -26%. Take `O=C(NCc1ccc2c(c1)OCO2)c1ccc2c(c1)C(=O)N(Cc1cccnc1)C2=O`: the “inhibition” value is 4.44%. The same measure for `Cc1ncc(CC(=O)n2cc(C(=O)c3cc(F)ccc3O)cn2)s1`: 27.9%.

As to `CCC(C)n1c(SCC(=O)NCc2ccco2)nnc1-c1cccc(S(=O)(=O)N2CCOCC2)c1` (centres undefined), the “inhibition” value is 3.8%. As to `COc1cc(C)c(Cl)cc1S(=O)(=O)n1cnc(C)c1`, the “inhibition” value was 13.2%. The result for `CC1CC(C)CN(C(=O)c2ccc(NC(=O)c3ccc(=O)[nH]c3)cc2)C1` (centres undefined) reads 20%; that for `COc1ccccc1NC(=O)CSC1CC(=O)N(c2ccc3c(c2)OCO3)C1=O` (centres undefined), 23.1%.

Take `COc1cccc(NC(=O)N2CCCC(C(=O)Nc3ccccc3OC)C2)c1` (centres undefined): the “inhibition” value was -26.5%. Take `CN(C)/C=N/c1ncc(C(=O)c2ccc(Cl)cc2)s1`: the “inhibition” value is -34.4%.

For `CCN(CC)CCCCCCCCOC(=O)c1cc(OC)c(OC)c(OC)c1`, the “inhibition” value was -0.35%. As to `CCn1cc(C(=O)NCCc2ccccc2)c(=O)c2cc(F)c(N3CCN(C)CC3)cc21`, the “inhibition” value was 5.9%. In the case of `CSc1ccc(NC(=O)C(C)N2CCN(C)CC2)cc1` (centres undefined), the “inhibition” value was 16.4%. As to `O=C(CCc1nc2ccccc2s1)NC1CCOC1=O` (centres undefined), the “inhibition” value was 1.3%. In the case of `CCOc1ccc2nc(NC(=O)C3=NNC(=O)CC3)sc2c1`, the “inhibition” value was 4.7%. Regarding `CCCCn1cnc2cc(NCc3cccc(OC)c3O)ccc21`, the “inhibition” value was 18.8%. The result for `CC(=O)Nc1ccc(S(=O)(=O)Nc2nc3ccccc3nc2Nc2cccc(S(N)(=O)=O)c2)cc1` reads -9.28%; that for `COc1ccc(C(=O)NNS(=O)(=O)c2ccccc2)cc1OC`, 2.97%; that for `Cc1cc(C)c(S(=O)(=O)Nc2cccnc2)c(C)c1`, -3.5%. For the molecule `Cc1cccc(NCN2C(=O)c3ccccc3C2=O)c1`, the “inhibition” value is 6.6%.

Turning to `CCOc1ccccc1NC(=O)NS(=O)(=O)c1ccc(C)cc1`, the “inhibition” value was -13%.

Consider `COC(=O)NNS(=O)(=O)c1ccc(C)cc1`, for which the “inhibition” value was 37.3%. For `Cc1ccc(C)c(SCC(=O)Nc2ccc(S(=O)(=O)Nc3ncccn3)cc2)c1`, the “inhibition” value is -5.02%.

For the molecule `Cc1ccc(S(=O)(=O)NC(C)(C)CSc2nnc(N)s2)cc1`, the “inhibition” value is -24.4%. Consider `O=C(COC(=O)CNC(=O)c1ccccc1)Nc1ccc(F)c([N+](=O)[O-])c1`, for which the “inhibition” value is -8.3%. The same measure for `CCOc1ccc(C2CC(=O)NC(SCC(=O)OC)=C2C#N)cc1` (centres undefined): -12.6%. Regarding `COc1cc(S(=O)(=O)N2CCN(C(=O)c3ccco3)CC2)c(OC)cc1C`, the “inhibition” value is 7.78%. The result for `COc1ccc(-n2nnc3c(SCC(=O)N4CCCc5ccccc54)ncnc32)cc1` reads -11.9%; that for `O=C(Nc1ccccc1)c1cccnc1N1CCOCC1`, -26.5%; that for `Cc1c(C(=O)N2CCN(Cc3ccccc3)CC2)sc2ncnc(N3CCOCC3)c12`, -6.98%. For `CCC(Sc1nccn1C)C(=O)Nc1nnc(C)s1` (centres undefined), the “inhibition” value was -18.7%. With `N#Cc1ccc(C2=NC(C(F)(F)F)(C(F)(F)F)c3c(n(Cc4ccco4)c(=O)[nH]c3=O)N2)cc1`, the “inhibition” value was -0.36%. On to `COCCNC(=O)Cn1cnc2c1c(=O)n(C)c(=O)n2C`, for which the “inhibition” value is 8.18%. `Cc1[nH]c2ccccc2c1/C=N/Nc1nc2ccccc2[nH]1`: the “inhibition” value was 11.7%. For the molecule `Cc1cc(C)c2c(N)c(C(=O)c3ccc(Cl)c(Cl)c3)sc2n1`, the “inhibition” value is -3.82%.

For the molecule `O=C(O)c1cccc(NC2=Nc3cccc4cccc2c34)c1`, the “inhibition” value was -13.8%. For `COc1ccc(Cn2nnnc2C(c2cc3ccc(OC)cc3[nH]c2=O)N2CCC(C)CC2)cc1` (centres undefined), the “inhibition” value was -31.1%.

`CCCCCNC(=O)c1cn(CC)c2cc(N3CCN(C)CC3)c(F)cc2c1=O`: the “inhibition” value was 31.1%. For the molecule `O=C(CCC(=O)Nc1nnc(C2CCCCC2)s1)NCC1CCCO1` (centres undefined), the “inhibition” value was 21.9%. Take `COc1ccc(OC)c(S(=O)(=O)N2CCC(C(=O)NCc3ccccc3OC)CC2)c1`: the “inhibition” value is 14.1%. The same measure for `COC(=O)C1=C(C(=O)OC)SC(=C2C(=S)C(C)(C)N(C(=O)C3CC3)c3ccccc32)S1`: 26.6%; for `COc1cc(/C=N/N(C)S(=O)(=O)c2ccc(C)cc2)cc([N+](=O)[O-])c1O`: 15.3%; for `COc1cccc(/C=N/NC(=O)CNC(=O)COc2cccc(C)c2)c1O`: 18%. `Nc1ccc(C(O)(C(F)(F)F)C(F)(F)F)cc1`: the “inhibition” value is 6.54%. As to `Cc1nnc(SCc2cnc(-c3ccc(C(C)C)cc3)s2)n1C`, the “inhibition” value is 8.56%. Take `COC(=O)c1ccc(Cn2c(O)c(N=NC(N)=S)c3ccccc32)o1`: the “inhibition” value is 0.41%.

Turning to `CC1CCCCN1S(=O)(=O)c1ccc(S(=O)(=O)NCCc2ccncc2)cc1` (centres undefined), the “inhibition” value was -15.6%. Consider `NC(=O)c1ccsc1NC(=O)c1ccc2c(c1)CCCC2`, for which the “inhibition” value is -10.9%. Regarding `COc1ccc(/C=N/NC(=O)c2cccnc2)c(C(=O)O)c1OC`, the “inhibition” value was -21.9%.

Regarding `N#C/C(=C\c1ccc(O)c(O)c1)C(=O)c1ccc(O)c(O)c1`, the “inhibition” value was 3.1%. As to `COc1cc(/C=C(/C#N)C(=O)Nc2ccccc2)c(Br)cc1OCc1ccc(C(=O)O)cc1`, the “inhibition” value was 1.17%.

Consider `COc1ccc(OC)c(C(=O)c2ccc(C(=O)O)cc2)c1`, for which the “inhibition” value is 21%.

With `COc1ccc2nc(C)cc(Nc3ccc(N4CCOCC4)cc3)c2c1`, the “inhibition” value is 11.6%. The result for `COc1ccc(/C=N/NC2=NCCCCC2)c(OC)c1` reads 15.8% [at 9.38 µM]; that for `CC(Oc1ccc(/C=N/NC(=O)Cc2cccc3ccccc23)cc1)C(=O)O` (centres undefined), -15.5%; that for `COc1ccc(CNC(=O)C(c2cccs2)N(C(=O)c2csnn2)C2CC2)cc1` (centres undefined), 4.17%. In the case of `COC(=O)c1ccc(NC(=O)c2ccccc2N(C)S(=O)(=O)c2ccccc2)cc1`, the “inhibition” value is -15.2%. In the case of `Cc1ccc(N/N=C/c2ccncc2)cc1`, the “inhibition” value is 5.95%.

As to `Cc1ccc(-c2ccccc2NC(=O)CS(=O)CC(=O)Nc2ccc(C)c(Cl)c2)o1` (centres undefined), the “inhibition” value was -36.7%. Turning to `COc1ccc(-n2c3c(cc(C(=O)Nc4cccc(C)n4)c2=O)C(=O)CC(C)(C)C3)cc1`, the “inhibition” value is 8.91%.

Turning to `CNc1nc(SC)n(C)c(=O)c1N=O`, the “inhibition” value is 28.2%.

On to `Cc1ccc(NC(=S)Nc2ccc(S(=O)(=O)Nc3ncccn3)cc2)cc1Cl`, for which the “inhibition” value is -48.7%.

As for `CCOC(=O)c1cc(-c2ccc(F)cc2)n(CCC(=O)NC2CCN(Cc3ccccc3)CC2)c1C`, the “inhibition” value was 16.4%.

Turning to `O=C(CCCCCn1c(=S)[nH]c2ccc(N3CCOCC3)cc2c1=O)NC1CCN(Cc2ccccc2)CC1`, the “inhibition” value is 4.3%. The same measure for `Cc1ccc(CCNC(=O)C2CCN(S(=O)(=O)N3CCCC3)CC2)cc1`: 5.6%; for `Cc1c(C)n(C)c2ccc(C(=O)NCCCN3CCCC3)cc12`: 23.2%; for `CC1CCN(c2nc3ccc(C(=O)NCCCN4CCCCC4)cc3s2)CC1`: -15.2%. For the molecule `O=C(c1ccc2c3c(cccc13)CC2)C1CCCN(Cc2ncc[nH]2)C1` (centres undefined), the “inhibition” value was 5.85%.

Regarding `COCC1CCCN(Cc2cn[nH]c2-c2cc3ccccc3o2)C1` (centres undefined), the “inhibition” value is -4.44%. Take `O=c1cc(-c2ccc(Cl)cc2)[nH][nH]1`: the “inhibition” value was -29.4%. The same measure for `COc1ccc2c(c1)c1nc(SCC(C)C)n(CCO)c(=O)c1n2C`: -6.72%; for `O=C(CN(C(=O)CNS(=O)(=O)c1ccccc1)C1CCCC1)NCc1ccco1`: 10.6%; for `COc1ccc(C(=O)CSc2nnc(-c3cnccn3)n2Cc2ccco2)cc1`: -5.15%.

Consider `CCn1c(CNC(=O)c2ccc(OC)cc2)nnc1SC`, for which the “inhibition” value was 13.5%. `CN(C)S(=O)(=O)c1cccc(NC(=O)c2cnccn2)c1`: the “inhibition” value was -8.09%. Turning to `CC(=O)Nc1ccccc1-c1nc2ccc(C(=O)N3CCN(c4cc(C)ccc4C)CC3)cc2[nH]c1=O`, the “inhibition” value is -15.4%.

For the origin of these results see PubChem BioAssay AID2384 (Southern Research Specialized Biocontainment Screening …, 2010).
